Common to all, as to type: functional
Assay [1] has as its system Plasmodium falciparum. In words: GSK_TCMDC: Inhibition of Plasmodium falciparum 3D7 in whole red blood cells, using parasite LDH activity as an index of growth. Test compounds present at 2uM.
Assay [2] concerns Plasmodium falciparum. In words: GSK_TCMDC: Inhibition of Plasmodium falciparum Dd2 in whole red blood cells, using parasite LDH activity as an index of growth. Test compounds present at 2uM.
Assay [3] has as its system HepG2. In words: GSK_TCMDC: Percent inhibition of human HepG2 cell line. Test compounds present at 10uM.

Turning to `CC1(C)CC(NC(=O)NC2CCN(Cc3ccccc3)CC2)CC(C)(CNC(=O)NC2CCN(Cc3ccccc3)CC2)C1` (stereo not given), the Inhibition in assay [1] came to 93%; in assay [2] it was 2%; in assay [3], 10%.
In the same order, the values of `Oc1cccc(-c2nc(-c3ccccc3)c(-c3ccc(Oc4ccc(-c5[nH]c(-c6cccc(O)c6)nc5-c5ccccc5)cc4)cc3)[nH]2)c1` are 91%, 96% and 6%.
As to `Cc1ccc(C(=O)NCC2CCN(c3ccc(C(F)(F)F)cc3NC(=O)c3ccco3)CC2)cn1`, the Inhibition turned out to be 91% in assay [1], 73% in assay [2] and 9% in assay [3].
On the same counts, the results for `OCC(c1ccccc1)n1c(COc2ccc(Cl)cc2)nc2c(OCCCN3CCCCC3)cccc21` (stereo not given) are 90%, 68% and 6%.
In the same order, the values of `Cc1cc(N[C@@H](Cc2ccccc2)C(=O)NCc2cccc(F)c2)nc(Nc2ccccc2)n1.O=C(O)C(F)(F)F` are 100%, 92% and 20%.
Consider `CC(C)CNCc1cccc(-c2cccc(CN(CCCN3CCN(C)CC3)C(=O)NC3CCCCC3)c2)c1.O=C(O)C(F)(F)F`, for which the Inhibition in assay [1] was 100%; in assay [2], 84%; in assay [3] it was 16%.
In the same order, the values of `O=[N+]([O-])c1ccccc1C=NN=c1c2c([nH]c3ccccc13)CCCC2` are 97%, 99% and 0%.
In the same order, the values of `O=C(Cc1c[nH]cn1)Nc1cccc(-c2ccc(-c3nc4cc(C(F)(F)F)ccc4[nH]3)s2)c1` are 100%, 99% and 5%.
On the same counts, the results for `CC(C)CCn1c(Sc2ccc(C#N)c([N+](=O)[O-])c2)nnc1-c1ccc(Cl)cc1` are 90%, 39% and 25%.
For the compound `Cc1ccccc1Nc1nc(NCc2ccccc2)nc2ccccc12`, the Inhibition in assay [1] is 88%; in assay [2], 35%; in assay [3], 39%.

These data come from ChEMBL document CHEMBL1157539, “Thousands of chemical starting points for antimalarial lead identification” (Nature, 2010).
